Bioassay records: PubChem BioAssay, National Center for Advancing Translational Sciences (NCATS)
A selection: hits, their analogues and other compounds. The true share with any hit is near 19%.
TDP1 inh – qHTS Assay for Inhibitors of Tyrosyl-DNA Phosphodiesterase (TDP1) | 350,000 compounds, 0.28% hits | Potency, µM (titrated, usually from 130 µM), without a hit: at the highest dose activity change, negative = inhibition, usual class: inhibitors | Tyrosyl-DNA phosphodiesterase 1 (Homo sapiens), Q9NUW8 | recombinant TDP1, AlphaScreen DNA substrate cleavage; also: nearly all actives have a fitted effect of over 40% in size
Target sequence (Q9NUW8 whole entry, looked up): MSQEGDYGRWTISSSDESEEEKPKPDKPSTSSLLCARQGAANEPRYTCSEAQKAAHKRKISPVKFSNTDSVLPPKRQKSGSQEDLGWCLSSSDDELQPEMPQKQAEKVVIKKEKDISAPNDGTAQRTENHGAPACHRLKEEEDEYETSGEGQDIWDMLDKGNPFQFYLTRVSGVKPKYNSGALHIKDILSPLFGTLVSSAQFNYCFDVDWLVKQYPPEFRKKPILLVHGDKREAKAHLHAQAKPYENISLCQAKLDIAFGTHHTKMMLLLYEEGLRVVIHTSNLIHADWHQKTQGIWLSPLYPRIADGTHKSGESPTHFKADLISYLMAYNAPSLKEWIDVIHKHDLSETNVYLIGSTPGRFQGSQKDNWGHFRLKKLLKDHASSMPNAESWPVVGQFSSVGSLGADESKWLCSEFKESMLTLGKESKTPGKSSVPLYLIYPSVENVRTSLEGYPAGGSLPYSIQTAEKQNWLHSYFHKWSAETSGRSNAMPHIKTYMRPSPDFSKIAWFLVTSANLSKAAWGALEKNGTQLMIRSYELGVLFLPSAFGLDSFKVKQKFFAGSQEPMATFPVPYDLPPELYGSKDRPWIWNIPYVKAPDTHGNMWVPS
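Recombinant human Tdp1 (E. coli-expressed, 1 nM final) preincubated with compounds 15 min at room temperature, then 5'-biotin/3'-phosphotyrosine-FITC DNA substrate (15 nM final) added for 5 min. AlphaScreen beads (10 ug/ml final) added 10 min; cleavage lowers signal.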
VP16 counter – VP16 counterscreen qHTS for inhibitors of ROR gamma transcriptional activity; Drosophila S2 Gal4-VP16 UAS-luciferase, luminescence, 20 h; Potency, µM (titrated, usually from 53.6 µM), for the others: at the highest dose activity, negative = inhibition, most hits filed as inhibitors; 310,000 compounds, 3.5% hits; AID 2546, 2010;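 also: Gal4-VP16 expression switched on by copper sulfate through the metallothionein promoter; nearly all actives have a fitted effect of over 50% in size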
TDP1 cell noCPT – qHTS for Inhibitors of human tyrosyl-DNA phosphodiesterase 1 (TDP1): qHTS in cells in absence of CPT | DT40 Tdp1-/- hTDP1 cells, no CPT, ATP luminescence, 48 h | Potency, µM (top dose mostly 46.2 µM), inactives show at the top dose activity change, negative = growth inhibition, actives largely listed as inhibitors | 420,000 compounds, 15% hits | AID 686978, 2013; also: nearly all actives have a fitted effect of over 55% in size
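Cells were dispensed at 400 per well, compounds added by pin tool, plates incubated ≥48 hr at 37 °C, then CellTiter-Glo added for 30 min at room temperature before luminescence reading. Line: DT40 Tdp1-/- complemented with hTDP1; camptothecin omitted.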
DT40 TDP1 CPT – qHTS for Inhibitors of human tyrosyl-DNA phosphodiesterase 1 (TDP1): qHTS in cells in presence of CPT; Potency, µM (doses to about 46.2 µM), inactives show top-dose activity change, negative = growth inhibition, most hits filed as inhibitors; 420,000 compounds, 12% hits; chicken DT40 Tdp1-/-;hTDP1 cells + 20 nM CPT, ATP luminescence, 48 h; also: nearly all actives have a fitted effect of over 55% in size
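Chicken DT40 Tdp1-/- cells complemented with human TDP1, 400 cells/well, exposed to compounds plus 20 nM camptothecin for at least 48 h at 37 C; viability read as ATP content by CellTiter-Glo luminescence.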
RORg inh – qHTS for inhibitors of ROR gamma transcriptional activity; Drosophila S2 Gal4-RORgamma UAS-luciferase reporter, 20 h; 310,000 compounds, 5.4% hits; Potency, µM (titrated, usually from 53.6 µM), for the others: at the highest dose activity change, negative = inhibition, usual class: inhibitors; AID 2551, 2010; Nuclear receptor ROR-gamma (Mus musculus), P51450; also: nearly all actives have a fitted effect of over 60% in size
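ROR gamma transcriptional activity was tracked as Gal4-UAS luciferase output in stably transfected Drosophila Schneider cells, with compound added 1 hr before 700 uM copper sulfate induction and a 20 hr ambient-temperature incubation.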
An asterisk follows results filed as active; ? = inconclusive; nt = no result given; [ ] = remark or other dose. Calls follow the shape of the dose curve; as a rule, active = well fitted curve in the direction sought with a large enough effect; inconclusive = small, poorly fitted or top-dose-only effect, or another doubt; inactive = no such curve, though single readings can be large; an effect the other way counts as inactive or inconclusive. % is scaled to controls: 0 for no effect and ±100 for the full control effect; potency is read from the fitted curve at half-maximal effect.

SMILES	TDP1 inh	VP16 counter	TDP1 cell noCPT	DT40 TDP1 CPT	RORg inh
O=C(Nc1ccn(CCCN2CCN(c3ccccc3)CC2)c(=O)n1)OCc1ccccc1	nt	nt	14.6µM*	?	nt
COc1ccc(-c2csc(NC(=O)COC(=O)c3ccco3)n2)cc1	2.7%	?	?	23.1µM*	26.0%
CCCn1c(-c2ccc(F)cc2)nc2c(NCCN(C(C)C)C(C)C)nc(C)nc21	9.3%	-5.7%	nt	nt	-29.5%
Cc1ccc(C(=O)N/C(=C/c2ccc(Cl)cc2)C(=O)N2CCOCC2)cc1	nt	4.4%	-23.0%	7.2%	7.9%
COc1ccc(S(=O)(=O)N2CCN(c3ccccc3)CC2)cc1OC	nt	nt	?	9.2%	nt
CCn1cc(C(=O)O)c(=O)c2cc(F)c(N3CCN(S(=O)(=O)c4ccc(Br)cc4)CC3)cc21	0.6%	-23.1%	nt	nt	?
c1ccc(-c2csc3ncnc(NCc4ccccn4)c23)cc1	6.2%	?	9.2µM*	11.6µM*	-29.2%
COc1ccc(CCNC(=O)c2ccc(Br)o2)cc1Br	nt	nt	?	23.1µM*	nt
CC(C)(C)C(=O)Nc1ccc(S(=O)(=O)NC2=NCCCCC2)cc1	3.6%	nt	-26.7%	?	nt
COc1ccc2c(c1)-c1nc(NC(=O)c3ccco3)sc1CC2	2.6%	-1.9%	14.6µM*	?	-16.7%
O=C(Nc1nc(-c2cccnc2)cs1)c1cccc([N+](=O)[O-])c1	5.1%	4.0%	23.1µM*	-16.9%	26.6%
COc1ccc(/C=C\C(=O)NCc2ccc3[nH]c(C)cc3c2)cc1OC	6.6%	2.8%	?	?	35.6%
Cc1noc2ncnc(NCc3cccc(Cl)c3)c12	3.2%	nt	18.4µM*	16.4µM*	nt
O=C(CCCN1C(=O)NC2(CCCC2)C1=O)N1CCN(S(=O)(=O)c2ccccc2)CC1	-0.2%	nt	7.7%	-2.5%	nt
CC(C)c1ccccc1NC(=O)C(Cc1c[nH]c2ccccc12)NC(=O)OC(C)(C)C (configuration not stated)	nt	nt	?	18.4µM*	nt
NC(=S)NN=Cc1cc(-c2cccc(N)c2)ccn1	nt	nt	4.11µM*	3.66µM*	nt
CC(=O)c1c(C)[nH]c(C(=O)Nc2cc(F)ccc2C)c1C	-4.5%	-3.2%	-3.8%	9.0%	-13.4%
CCn1c(O)c(/C=C2\C=Nc3ccccc32)sc1=Nc1ccccc1	-5.0%	-11.4%	11.6µM*	10.3µM*	33.4%
CN(C)c1ccc(C(=O)NCC(c2cccs2)N2CCOCC2)cc1 (configuration not stated)	2.8%	nt	-19.2%	-5.3%	nt
COc1ccc(OC)c(S(=O)(=O)N2CCC(c3nc4ccccc4[nH]3)CC2)c1	3.7%	nt	?	?	nt
Cc1sc2nc(SCC(=O)N(C)Cc3ccccc3)n(-c3ccccc3)c(=O)c2c1C	2.8%	2.1%	?	?	32.7%
O=C(Nc1cccc(Nc2ccccc2)c1)c1cnn2c1NC(=C1CC1)C=C2C(F)F	nt	nt	14.1µM*	4.47µM*	nt
COc1ccc(OC)c(-c2noc(N3CCN(c4ccc(Cl)cc4)CC3)n2)c1	9.9%	nt	14.6µM*	?	nt
C[C@H]1CN([C@@H](C)CO)S(=O)(=O)c2ccc(-c3ccc(C#N)cc3)cc2O[C@H]1CN(C)C(=O)CN(C)C	nt	nt	6.2%	-3.1%	nt
Cc1ccc(C)c(NC(=S)N2CCCCCC2)c1	-2.6%	?	16.4µM*	20.6µM*	12.6µM*
SMILES	TDP1 inh	VP16 counter	TDP1 cell noCPT	DT40 TDP1 CPT	RORg inh
COc1ncnc2c1ncn2CCCNc1ccc(C)c(C)c1	nt	nt	13µM*	?	nt
CCOc1ccc(C(=O)Nc2ccc(CN3CCOCC3)cc2)cc1Br	nt	-3.9%	?	?	17.1%
CCc1c(C)sc2nc(SCC(=O)Nc3cc(C)on3)n(CCOC)c(=O)c12	2.0%	-11.3%	1.16µM*	?	17.2%
Cc1sccc1C1C(C#N)=C(N)SC(N)=C1C#N	1.1%	nt	nt	nt	-1.5%[0.365 µM]
CC(C)(C)OC(=O)Cc1nnc(C(C(=O)OCc2ccccc2)c2ccccc2)o1 (configuration not stated)	-7.8%	nt	nt	nt	nt
COc1ccc(S(=O)(=O)N2CCOCC2)cc1NC(=O)c1ccc(S(=O)(=O)N2CCCCC2)cc1	nt	nt	?	11.6µM*	nt
C#CCOCCOCCOCCNc1nc(N2CCN(C(=O)CCCCCCCCCCNC(=O)Cn3cc(C[C@@H](C)O)nn3)CC2)nc(N2CCN(C(=O)CCCCCCCCCCNC(=O)[C@H](CCCN=C(N)N)n3cc(C[C@@H](C)CC)nn3)CC2)n1	8.8%	nt	16.4µM*	?	nt
CC(=O)OC1(C(F)(F)F)Oc2ccccc2NC1=O (configuration not stated)	3.3%	nt	-20.1%	-1.4%	-28.7%[0.365 µM]
O=C(Cc1csc(NC(=O)Nc2cccc(Cl)c2)n1)NCc1ccccn1	6.9%	nt	2.59µM*	2.06µM*	nt
Cc1c(C(=O)N2CCCC2)sc(NC(=O)c2cccc(Cl)c2)c1C#N	4.9%	?	25.9µM*	?	-1.1%
CC(=O)OC1=C(C#N)Cn2ccc3cccc1c32	1.9%	-2.1%	nt	nt	16.5%
CC1CCCC(NC(=O)CN(C)CC(=O)Nc2ccc(F)cc2)C1C (configuration not stated)	0.3%	nt	-15.1%	?	nt
Cc1cc(N2CCOCC2)nc(SCC(=O)OCc2ccccc2)n1	4.8%	3.1%	3.8%	6.3%	30.3%
Brc1csc(C=Nc2ccc3c(c2)OCCOCCOCCOCCO3)c1	5.5%	-7.4%	3.4%	-0.4%	-14.2%
COc1ccc(C(C)=O)cc1	nt	nt	-5.8%	9.4%	nt
